Measured potencies and affinities stand elsewhere. A number with no mark means an inactive call. The source made the active and inactive calls.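 How the source made its calls: active means cell killing with a fitted half-maximal concentration at most twice the top valid dose tried; inconclusive means flat fit between -70 and -30 percent, or an invalid fit; inactive means the rest.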

The values below come from PubChem BioAssay AID743158 (Broad Institute, 2013).

The nature of the assay: A549 cell cytotoxicity, dose response, cytotoxicity control, CellTiter-Glo luminescence, dry powder, set 5 (AID 743158). The conditions noted are these: A549 viability, CellTiter-Glo ATP luminescence, 72 h; series mostly up to 26 µM; activity change, negative = cytotoxicity: at the top concentration. A general note: Cellular ATP, detected with luciferase, serves as a proxy for viable cell number.
On to `Fc1cccc2c1[nH]c(=S)n2CCOc1ccccc1`, for which the “activity change, negative = cytotoxicity” value was 22.4%.

`COC(=O)C1=C(C)N(Cc2ccc(Cl)cc2)C(=S)NC1c1ccc(Br)cc1` (configuration not stated): the “activity change, negative = cytotoxicity” value was 10.9%.

Turning to `S=c1[nH]c2ccccc2n1CCOc1ccccc1`, the “activity change, negative = cytotoxicity” value is -11.1%.

On to `Cc1ccc(OCCn2cnc3ccccc32)cc1`, for which the “activity change, negative = cytotoxicity” value is 13.4%.

For `COC(=O)C1=C(C)N(Cc2ccc(Br)cc2)C(=S)NC1c1ccc(F)cc1` (configuration not stated), the “activity change, negative = cytotoxicity” value was 14.4%.

Consider `COC(=O)C1=C(C)N(Cc2ccccc2)C(=S)NC1c1ccc(Br)cc1` (configuration not stated), for which the “activity change, negative = cytotoxicity” value is 11.9%.

Regarding `CCOc1ccc(OCCn2c(=S)[nH]c3ccccc32)cc1`, the “activity change, negative = cytotoxicity” value was -5.18%.

Consider `CCOC(=O)c1c(-c2ccc(F)cc2)csc1NC(=O)CN1CCN(C)CC1`, for which the “activity change, negative = cytotoxicity” value is 5.49%.

On to `CCOC(=O)c1c(-c2ccc(OC)cc2)csc1NC(=O)CN(C)CC(=O)N(C)C`, for which the “activity change, negative = cytotoxicity” value is -0.238%.

As to `Cc1cccc(OCCn2c(=S)[nH]c3cc(C(F)(F)F)ccc32)c1`, the “activity change, negative = cytotoxicity” value was -7.82%.

Regarding `S=c1[nH]c2cccc(Cl)c2n1CCOc1ccccc1`, the “activity change, negative = cytotoxicity” value is 3.73%.

Consider `c1ccc(OCCn2cnc3ccccc32)cc1`, for which the “activity change, negative = cytotoxicity” value was -5.44%.

Take `Cc1ccc2c(c1)[nH]c(=S)n2CCOc1ccccc1`: the “activity change, negative = cytotoxicity” value is 22.8%.

In the case of `COC(=O)C1=C(C)N(Cc2ccc(Br)cc2)C(=S)NC1c1ccc(OC)cc1` (configuration not stated), the “activity change, negative = cytotoxicity” value was 7.24%.

In the case of `Fc1ccccc1OCCn1c(=S)[nH]c2ccccc21`, the “activity change, negative = cytotoxicity” value was 8.89%.

Turning to `O=c1[nH]c2ccccc2n1CCOc1ccccc1`, the call was inactive.

For the molecule `CCOC(=O)c1c(-c2ccc(F)cc2)csc1NC(=O)CN1CCN(CC)CC1`, the “activity change, negative = cytotoxicity” value is 7.96%.

`CCOC(=O)c1c(NC(=O)CN2CCN(C)CC2)sc(C)c1-c1ccc(C)cc1`: the “activity change, negative = cytotoxicity” value is 1.65% [at 12 µM].

For `CCOC(=O)c1c(NC(=O)CNCCN(C)C)sc(C)c1-c1ccccc1`, the “activity change, negative = cytotoxicity” value was 19.6%.

As for `Cc1ccc(OCCn2c(SCCO)nc3ccccc32)c(C(C)C)c1`, the “activity change, negative = cytotoxicity” value is -1.14%.

With `Cc1ccc(OCCn2c(=S)[nH]c3ccccc32)cc1`, the “activity change, negative = cytotoxicity” value was -5.22%.

As to `COC(=O)C1=C(C)N(Cc2ccc(F)cc2)C(=S)NC1c1cccc(F)c1` (configuration not stated), the “activity change, negative = cytotoxicity” value is 12.2%.

As for `Cc1ccc(C(C)C)c(OCCn2c(=S)[nH]c3ccccc32)c1`, the “activity change, negative = cytotoxicity” value was -4.67% [at 12 µM].

As to `S=c1[nH]c2ccccc2n1CCOc1ccc(Cl)cc1`, the “activity change, negative = cytotoxicity” value is 21.4%.

As for `Cc1ccccc1OCCn1c(=S)[nH]c2ccccc21`, the “activity change, negative = cytotoxicity” value was 6.12%.

For `Cc1ccc(OCCn2c(C)nc3ccccc32)cc1`, the “activity change, negative = cytotoxicity” value was 15.3%.

`Cc1ccc(OCCn2c(=S)[nH]c3ccccc32)c(C(C)C)c1`: the result was inactive.
